Screening data (PubChem BioAssay)
HT1080NT lethal = kills 2HG-producing HT-1080-NT fibrosarcoma cells; HT-1080-NT fibrosarcoma viability, CellTiter-Glo ATP luminescence, 48 h; Potency, µM (series often up to 46.1 µM), without a hit: top-dose activity, negative = less viability, usual class: cytotoxic; 360,000 tested, 1.6% active;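 also: NT is the 2HG producing partner of a matched IDH1 knockdown line; 0% = DMSO-treated cells and -100% = media-only wells without cells; nearly all actives have a fitted effect of over 55% in size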
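Compounds were tested in concentration-response format on HT-1080-NT cells for 48 hours at 37 degrees C. Cell viability came from CellTiter-Glo luminescence; curves were classified by r2, response magnitude and activity.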
KB-V1 cytotox = KB-V1 MDR subline cytotoxicity; AID 1347076; Potency, µM (highest dose often 46.1 µM), hits mostly cytotoxic; KB-V1 MDR cells viability, CellTiter-Glo, 72 h; 400,000 tested, 3.4% active; also: % is scaled to controls: 0 for no effect and ±100 for the full control effect; nearly all actives have a fitted effect of over 60% in size
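Readout: CellTiter-Glo luminescence, 10 min after addition. Cells: KB-V1 MDR subline, 72 h at 37 degrees C with compound. Analysis: corrected, normalized data fitted to concentration-effect curves.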
KB-3-1 tox = kills parental KB-3-1 adenocarcinoma cells; KB-3-1 viability, CellTiter-Glo ATP luminescence, 72 h; Potency, µM (doses to about 46.1 µM), most hits filed as cytotoxic; 400,000 tested, 1.4% active; also: % is scaled to controls: 0 for no effect and ±100 for the full control effect; nearly all actives have a fitted effect of over 60% in size
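Using CellTiter-Glo luminescence, growth of non-resistant KB-3-1 adenocarcinoma cells is assessed 72 h after pin-tool compound addition at 37 °C. Normalized responses across the concentration series yield fitted curves.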
S2 tox = viability counter-screen for ATXN expression inhibitors. Potency, µM (highest dose often 56.7 µM), most hits filed as cytotoxic. AID 651635. S2 cells (HEK-293 line with an ATXN2-luciferase reporter) viability, CellTiter-Fluor protease fluorescence, 24 h. 400,000 tested, 0.49% active; also: nearly all actives have a fitted effect of over 40% in size
HT1080 IDH1KD tx = kills HT-1080 cells with IDH1 knockdown. HT-1080 IDH1 knockdown viability, ATP luminescence, 48 h. Potency, µM (highest dose often 46.1 µM), without a hit: at the highest dose activity, negative = toxicity, hits mostly cytotoxic. 360,000 tested, 2% active;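 also: 0% = DMSO wells and -100% = cell-free medium wells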
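CellTiter-Glo luminescence after 48 h compound exposure at 37 degrees C of IDH1-knockdown HT-1080 cells in 5% FBS RPMI. %Activity scaled between DMSO wells and cell-free media wells, with curves fitted and assigned curve classes.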
ATXN2 expr inh = reduces ATXN2 reporter expression in HEK-293 cells | Potency, µM (series often up to 57 µM), for the others: at the highest dose activity change, negative = inhibition, most hits filed as inhibitors | 360,000 tested, 0.72% active | HEK-293 ATXN2-luciferase reporter, luminescence, 24 h; also: % is scaled to controls: 0 for no effect and ±100 for the full control effect; nearly all actives have a fitted effect of over 55% in size
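qHTS (up to 57 uM final) was run with 24 h compound exposure of reporter cells at 37 °C. Each well was multiplexed: SteadyGlo luminescence measured ATXN2-luciferase expression after a fluorogenic Gly-Phe-AFC viability readout (25 uM final).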
Numbers without * were called inactive; i = inactive; ? = inconclusive; nt = no result given; [ ] = another dose, or the depositor's remark. The list is not random: actives were taken first. Their share in the collection is about 6.2%. Calls follow the shape of the dose curve; as a rule, active = well fitted curve in the direction sought with a large enough effect; inconclusive = small, poorly fitted or top-dose-only effect, or another doubt; inactive = no such curve, though single readings can be large; an effect the other way counts as inactive or inconclusive. Potency is read from the fitted curve at half-maximal effect.

SMILES	HT1080NT lethal	KB-V1 cytotox	KB-3-1 tox	S2 tox	HT1080 IDH1KD tx	ATXN2 expr inh
O=C(Nc1ccc(Cl)cn1)c1ccccc1F	?	?	23µM*	i	-27%	35%
Cc1ccc(Cn2cc(C(=O)c3ccc4c(c3)OCO4)c(=O)c3cc(C)ccc32)cc1	nt	i	i	?	nt	-39%
CC(=N)c1c(O)c2ccccc2oc1=O	6%	i	i	i	-7%	8%
COc1ccccc1NC(=O)CN1C(=O)CC(c2ccc(C)c(C)c2)=Nc2ccccc21	nt	16µM*	i	?	nt	23%
Cc1ccc(CN2CCC(=O)N(Cc3ccccn3)CC2)c(C)c1	nt	nt	nt	i	nt	nt
CCCOC(=O)c1ccc(N)cc1	nt	nt	nt	i	nt	16%
CCCN(CC(=O)Nc1ccccc1C)C(=O)C1CCN(c2ncnc3sc(C)c(C)c23)CC1	-12%	21µM*	i	i	-18%	-19%
CCn1cc(C(=O)NCCCO)c(=O)c2cc(F)c(N3CCN(C)CC3)cc21	11%	i	i	i	6%	nt
COc1ccc(-c2nnc(SCC(=O)Oc3c(C)cccc3C)o2)cc1OC	nt	i	i	nt	nt	nt
O=C1c2cccc(OCc3ccc(F)cc3)c2CCN1Cc1ccc(F)cc1	-28%	3.3µM*	2.9µM*	i	?	?
CCN(CC(=O)NCc1ccc(Cl)cc1)C(=O)COc1ccc(C)cc1C	-6%	nt	nt	i	-1%	-1%
CC(=NO)C1CCC2C3CCC4=CC(=NO)CCC4(C)C3C(O)CC12C (configuration not stated)	-4%	21µM*	?	i	-9%	-6%
CCC(c1nc2ccccc2c(=O)n1-c1nc2ccccc2s1)N1C(=O)c2ccccc2C1=O (configuration not stated)	-7%	3.7µM*	?	i	-7%	-4%
CC1=NN(c2ccccc2)C(=O)/C1=C/C=C/c1ccccc1	3.3µM*	?	?	?	9.2µM*	?
Cc1cccc2c(=O)[nH]c3c(-c4nc(-c5ccc(Cl)cc5)cs4)c(O)cn3c12	nt	i	i	nt	nt	nt
C=CC[C@@H](CC(=O)N[C@H](CO)Cc1ccccc1)C(=O)N[C@H](COC(=O)[C@@H](CC=C)Cc1ccc(F)cc1)C(C)(C)C	?	i	21µM*	?	-22%	?
Clc1cccc(Cl)c1CO/N=C/c1c(-c2ccccc2)nc2n1CCS2	?	13µM*	?	nt	-30%	nt
COc1cc(NS(=O)(=O)c2ccc3[nH]c4c(c3c2)CCCC4)cc(OC)c1OC	nt	?	0.065µM*	?	nt	?
Cc1cc(C)cc(NC(=O)CN2C(=O)COc3ccc(S(=O)(=O)Nc4ccccc4)cc32)c1	nt	i	i	?	nt	-37%
CCOC(=O)C(C(C)=O)c1c(Br)c(O)c(O)c2c(C(=O)c3ccc(C)cc3)coc12 (configuration not stated)	8.9µM*	21µM*	i	?	8.9µM*	14µM*
Cc1ccc(-c2nn3c(=O)cc(CN4CCN(C(=O)/C=C/c5ccccc5)CC4)nc3s2)cc1	nt	i	i	i	nt	6%
O=C(NCC1CC1(Cl)Cl)Nc1ccc(Cl)c(Cl)c1 (configuration not stated)	18µM*	?	?	i	29µM*	?
Cc1ccc(OCC(O)Cn2c3ccccc3c3ccccc32)cc1 (configuration not stated)	?	?	i	i	?	-26%
Cc1cc(=O)[nH]c2nc(N)ccc12	nt	i	?	nt	nt	nt
CC1(C)Cc2cccc(OCC(=O)NCc3ccc(F)cc3)c2O1	-3%	15µM*	i	i	-4%	-3%
SMILES	HT1080NT lethal	KB-V1 cytotox	KB-3-1 tox	S2 tox	HT1080 IDH1KD tx	ATXN2 expr inh
CCCCn1c2ccc(F)cc2c2nnc(SCCN3CCCCC3)nc21	7%	i	?	?	1%	5%
O=C(Nc1nc(-c2ccccn2)cs1)c1cc(Cl)ccc1[N+](=O)[O-]	?	?	i	i	?	7.5µM*
CC1(C(=O)NS(=O)(=O)c2ccc(F)cc2F)CCN1C(=O)CC1CCCC1 (configuration not stated)	21%	i	i	i	15%	5%
CC(C(=O)Nc1ccccc1)c1ccc(-c2ccccc2)c(F)c1 (configuration not stated)	?	i	?	i	21µM*	-29%
O=C1CCC(C(=O)N2CCCC(C(=O)c3ccc4c5c(cccc35)CC4)C2)=NN1 (configuration not stated)	-15%	i	15µM*	i	?	17%
COc1nc(-c2ccc(C)cc2)ccc1-c1noc(-c2ccc(C(C)(C)C)cc2)n1	nt	i	i	nt	nt	nt
COc1cc(-c2cnc3c(NC=O)cc(-c4ccsc4)cn23)cc(OC)c1OC	?	1.3µM*	0.82µM*	?	?	?
COCC(=O)Nc1cc(C(=O)N2CCCOc3c(cccc3OC)C2)c2c(c1)nc(C1CCC1)n2C	nt	nt	nt	i	nt	nt
CCOC(=O)C1CCCN(C(=S)Nc2ccc(Nc3ccccc3)cc2)C1 (configuration not stated)	-16%	i	i	i	-2%	1%[11.3 µM]
COc1ccc(CC2(CO)CCN(CC3=Cc4cc(Cl)ccc4OC3)CC2)cc1	15µM*	i	?	?	23µM*	?
Cc1ccc(C(=O)Nc2cccc(S(=O)(=O)N3CCCCC3)c2)cc1[N+](=O)[O-]	-5%	?	21µM*	?	-23%	?
Cc1ccc(S(=O)(=O)NCC(=O)N(c2ccccc2)C(C(=O)NCc2ccccc2)c2ccco2)cc1 (configuration not stated)	-2%	2.3µM*	i	i	-4%	-14%
COc1cc2cnc(-c3ccccc3)c(-c3cccc(C(F)(F)F)c3)c2cc1OC	12%	?	?	?	7%	?
Cc1cccc(OCc2nnc(SCc3cc(=O)[nH]c4ccccc34)n2-c2ccccc2)c1	2%	18µM*	i	i	-15%	4%
N#CC1=C(N)NC(SCC(=O)c2ccc(Cl)cc2)=C(C#N)C12CCCC2	?	i	i	i	?	-8%
Oc1c(CN2CCCC(C(F)(F)F)C2)cc(Cl)c2ccccc12 (configuration not stated)	?	i	i	i	?	-7%
CCn1ccc2c(OCC(=O)NCc3ccc(C)cc3)cccc2c1=O	nt	?	i	i	nt	-11%
Nc1ccc(C(=O)N/N=C2\CCCc3c2[nH]c2ccccc32)cc1	15%	i	?	i	2%	13%
O=C(Nc1ccncc1)C1CCN(S(=O)(=O)c2ccc(Cl)c(C(F)(F)F)c2)CC1	2%[9.24 µM]	?	5.8µM*	i	-18%	-17%
